Results published in PubChem BioAssay (Tox21).
Results filed as inconclusive are left out. Active and inactive are the calls of the source. Unless noted, calls come from the whole dose curve; as a rule, active = well fitted curve in the direction sought with a large enough effect in the repeat runs; inconclusive = weak or mixed curves; inactive = no such curve, though single readings can be large; an effect the other way counts as inactive or inconclusive.

Columns and labels:
[1] = qHTS assay to identify small molecule agonists of the NFkB signaling pathway (AID 1159509; active = well fitted curve in the direction sought with a large enough effect in the signal ratio in the repeat runs, not every such curve was filed as active; the % refers to the signal ratio)
In short: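 ME-180 NFkB-bla, 2,000 cells/well, overnight plating; cpd pinned in DMSO, 5 h 37 C; B/G FRET substrate 1.5 h RT; ex 405, em 460/530 nm.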

[2] = qHTS assay to identify small molecule agonists of the NFkB signaling pathway - cell viability counter screen (AID 1159515; calls by dose curve; note: nearly all actives have a fitted effect of over 55% in size)
In short: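 NFkB-bla ME-180 cells, 2,000/well, plated overnight at 37 C; compound added for 5 hr at 37 C. Viability read in the same wells as the bla reporter, by CellTiter-Glo luminescence after 30 min at room temperature.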

[3] = qHTS assay to identify small molecule agonists of the endoplasmic reticulum stress response signaling pathway (AID 1159516; active = well fitted activation curve with a large enough effect in the signal ratio in the repeat runs, not every such curve was filed as active; the % refers to the signal ratio)
In short: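 CellSensor ESRE-bla HeLa cells, 1,500 per well, plated overnight, then exposed to compounds for 5 hr at 37 C. Beta-lactamase reporter read with LiveBLAzer B/G FRET substrate after 2 hr at room temperature, 405 nm excitation, 460 and 530 nm emission.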

[4] = qHTS assay to identify small molecule agonists of the endoplasmic reticulum stress response signaling pathway - cell viability counter screen (AID 1159517; calls by dose curve;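 note: HeLa cells carrying an ER stress response element beta-lactamase reporter; nearly all actives have a fitted effect of over 50% in size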)
In short: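 HeLa cells carrying an ESRE-driven beta-lactamase reporter receive compound for 5 hr at 37 C. Cell viability is then gauged with CellTiter-Glo by luminescence, 30 min at room temperature.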

[5] = qHTS assay to identify small molecule antagonists of the retinoid-related orphan receptor gamma (ROR-gamma) signaling pathway - cell viability counter screen (AID 1159520); note: nearly all actives have a fitted effect of over 50% in size
In short: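 Cytotoxicity was read from cellular ATP (CellTiter-Glo luminescence) after 16 hr at 37 C with 1 uM doxycycline induction. The inducer was added 2 hr after compound transfer to Tet-on ROR gamma CHO cells.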

[6] = target: Nuclear receptor ROR-gamma (Homo sapiens) (UniProt P51449); assay: qHTS assay to identify small molecule antagonists of the retinoid-related orphan receptor gamma (ROR-gamma) signaling pathway (AID 1159521;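 note: CHO cells with doxycycline inducible ROR-gamma driving an RORE luciferase reporter; top concentration of the series differs between compounds; nearly all actives have a fitted effect of over 50% in size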)
In short: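 Cells were plated, rested 4 h at 37 C, exposed to compounds for 2 h, then given 1 uM final doxycycline hyclate to induce RORγ expression. After 16 h, ONE-Glo luminescence from the ROR response element reporter was measured.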

[7] = qHTS assay to identify small molecule agonists of the AP-1 signaling pathway - cell viability counter screen (AID 1159525; calls by dose curve; note: nearly all actives have a fitted effect of over 55% in size)
In short: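 Luminescent ATP readout (Cell Titer Glo, 30 min RT), normalised to DMSO and tetra n-octyl ammonium bromide controls. Cells were ME-180 AP-1-bla in 0.5% dialyzed FBS Opti-MEM, with a 5 h, 37 °C compound exposure.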

[8] = qHTS assay to identify small molecule agonists of the AP-1 signaling pathway (AID 1159526; calls by dose curve)
[9] = target: Retinoic acid receptor RXR-alpha (Homo sapiens) (UniProt P19793); assay: qHTS assay to identify small molecule agonists of the RXR signaling pathway (AID 1159527; calls by dose curve; note: nearly all actives have a fitted effect of over 35% in size)
Sequence of Retinoic acid receptor RXR-alpha (Homo sapiens) (P19793 whole entry, looked up): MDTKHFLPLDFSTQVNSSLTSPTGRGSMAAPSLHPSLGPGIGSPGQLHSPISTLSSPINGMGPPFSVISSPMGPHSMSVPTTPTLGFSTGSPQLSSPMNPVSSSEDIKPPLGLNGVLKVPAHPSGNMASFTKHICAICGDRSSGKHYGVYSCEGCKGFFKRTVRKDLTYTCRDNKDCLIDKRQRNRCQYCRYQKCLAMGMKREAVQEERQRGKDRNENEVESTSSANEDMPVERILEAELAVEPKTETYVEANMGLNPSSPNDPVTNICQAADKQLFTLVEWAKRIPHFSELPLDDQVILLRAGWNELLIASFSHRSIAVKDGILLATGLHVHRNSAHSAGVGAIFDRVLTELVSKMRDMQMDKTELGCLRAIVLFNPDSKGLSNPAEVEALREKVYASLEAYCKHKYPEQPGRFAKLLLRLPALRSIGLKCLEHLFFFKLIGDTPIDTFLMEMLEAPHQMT
In short: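 Cells plated at 2,000/well, rested 5 hr at 37 C, pin-dosed with DMSO compound solutions, incubated 16 hr, then loaded with B/G FRET substrate for 2 hr at RT before dual-emission fluorescence reading.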

[10] = qHTS assay to identify small molecule agonists of the RXR signaling pathway - cell viability counter screen (AID 1159529);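 note: HEK 293T cells carrying an RXR-alpha UAS beta-lactamase reporter; nearly all actives have a fitted effect of over 50% in size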
In short: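 Steps: seed RXR-alpha-UAS-bla HEK 293T cells in assay medium containing 2% charcoal-stripped FBS; incubate 5 hr; add compounds in DMSO; incubate 16 hr at 37 C; after the bla read, add CellTiter-Glo and read luminescence at 30 min.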

[11] = qHTS assay to identify small molecule antagonists of the retinoid acid receptor (RAR) signaling pathway - cell viability counter screen (AID 1159551); note: nearly all actives have a fitted effect of over 35% in size
In short: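 C3RL4 RARE-luciferase cells, 1,000/well, incubated overnight, then dosed with compound plus 1 uM retinol (final). After 6 hr at 37 C, viability read by CellTiter-Glo ATP luminescence following 30 min at room temperature.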

[12] = qHTS assay to identify small molecule antagonists of the retinoic acid receptor (RAR) signaling pathway (AID 1159552; note: nearly all actives have a fitted effect of over 50% in size)
In short: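 Retinol at 1 uM final stimulated RARE-luciferase expression in C3RL4 cells exposed to test compounds for 6 hr at 37 C. Reduced luminescence, read 30 min after detection reagent, indicated pathway antagonism.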

[13] = qHTS assay to identify small molecule agonists of the retinoic acid receptor (RAR) signaling pathway (AID 1159553); conditions: C3RL4 RARE luciferase reporter, agonist, 6 h; activation: at 73.3 µM (top of the series)
In short: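 C3RL4 RARE-luciferase cells were seeded at 1,000/well and grown overnight at 37 C, then exposed to compounds for 6 hr at 37 C, 5% CO2. Luciferase reagent was added and luminescence was read after 30 min at room temperature.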

[14] = qHTS assay to identify small molecule antagonists of the estrogen related receptor (ERR) signaling pathway from Tox21 library - cell viability counter screen (AID 1224834); note: nearly all actives have a fitted effect of over 30% in size; note: potency is the fitted concentration of half-maximal effect
In short: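 ERR reporter cells, 2,000 per well, rested 6 h, then exposed to compound in DMSO for 17.5 hours at 37 C. Viability read as fluorescence after 30 min with CellTiter-Fluor.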

[15] = target: Luciferin 4-monooxygenase (Photinus pyralis) (UniProt P08659); assay: qHTS assay to identify small molecule inhibitors of firefly luciferase (AID 1224835); note: nearly all actives have a fitted effect of over 25% in size
Sequence of Luciferin 4-monooxygenase (Photinus pyralis) (P08659 whole entry, looked up): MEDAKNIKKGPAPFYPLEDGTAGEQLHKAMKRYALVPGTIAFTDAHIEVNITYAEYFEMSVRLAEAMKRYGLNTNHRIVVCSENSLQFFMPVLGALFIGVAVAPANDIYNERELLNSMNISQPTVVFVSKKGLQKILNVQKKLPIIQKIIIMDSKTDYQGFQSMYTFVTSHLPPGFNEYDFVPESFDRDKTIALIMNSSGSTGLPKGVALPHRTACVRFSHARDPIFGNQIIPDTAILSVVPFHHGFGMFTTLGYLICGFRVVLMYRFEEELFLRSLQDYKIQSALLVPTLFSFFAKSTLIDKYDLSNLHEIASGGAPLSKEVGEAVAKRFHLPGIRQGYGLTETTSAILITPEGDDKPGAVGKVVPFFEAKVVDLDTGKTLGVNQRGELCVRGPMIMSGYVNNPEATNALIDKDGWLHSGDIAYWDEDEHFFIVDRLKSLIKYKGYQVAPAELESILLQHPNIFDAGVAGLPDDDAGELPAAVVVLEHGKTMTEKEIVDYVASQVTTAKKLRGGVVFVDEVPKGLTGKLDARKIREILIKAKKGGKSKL
In short: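 Inhibition of purified Photinus luciferase is measured by luminescence. Substrate levels (D-luciferin, ATP) sit at their KM values. Each compound is tested in a concentration series.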

[16] = target: Nuclear receptor subfamily 1 group I member 3 (Homo sapiens) (UniProt Q14994); assay: qHTS assay to identify small molecule antagonists of the constitutive androstane receptor (CAR) signaling pathway (AID 1224838); note: nearly all actives have a fitted effect of over 40% in size
Sequence of Nuclear receptor subfamily 1 group I member 3 (Homo sapiens) (Q14994 whole entry, looked up): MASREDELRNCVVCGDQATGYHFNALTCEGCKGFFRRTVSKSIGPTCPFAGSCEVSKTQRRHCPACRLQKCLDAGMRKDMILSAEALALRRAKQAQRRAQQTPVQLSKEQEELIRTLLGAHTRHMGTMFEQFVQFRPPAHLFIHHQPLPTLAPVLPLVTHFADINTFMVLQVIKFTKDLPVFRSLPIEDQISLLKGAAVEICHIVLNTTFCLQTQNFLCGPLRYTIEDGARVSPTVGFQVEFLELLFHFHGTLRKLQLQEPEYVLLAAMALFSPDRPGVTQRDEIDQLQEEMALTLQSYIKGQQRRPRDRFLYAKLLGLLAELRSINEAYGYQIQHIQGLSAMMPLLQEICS
In short: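 HepG2 cells stably carrying hCAR and a CYP2B6-2.2kb luciferase reporter, seeded 4 hrs before compound (15 concentrations). Stimulated with 50 nM CITCO for 24 hr at 37 C. ONE-Glo luminescence read after 30 min at room temperature.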

[17] = qHTS assay to identify small molecule agonists of the vitamin D receptor (VDR) signaling pathway - cell viability counter screen (AID 743224); note: nearly all actives have a fitted effect of over 50% in size
In short: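 VDR-bla cells, 4 h after plating, exposed to compounds for 16 h at 37C; viability then read in the same wells as CellTiter-Glo luminescence after 30 min at room temperature, following the bla FRET read.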

[18] = qHTS assay to identify small molecule antagonists of the vitamin D receptor (VDR) signaling pathway - cell viability counter screen (AID 743225); note: nearly all actives have a fitted effect of over 50% in size
In short: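 HEK293T VDR-bla; cpd + 1a,25-(OH)2D3 3 nM final, 16 h 37C/5% CO2; B/G FRET substrate 2 h RT; then CellTiter-Glo 30 min RT, luminescence.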

[19] = qHTS assay to identify small molecule agonists of the constitutive androstane receptor (CAR) signaling pathway - cell viability counter screen (AID 1224836); note: nearly all actives have a fitted effect of over 45% in size
In short: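 Cells were seeded and incubated 4 hrs. Compounds were added across 15 concentrations together with PK11195 at 0.75 uM final. Plates were incubated 23 hrs at 37 C. CellTiter-Fluor was added and fluorescence measured.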

[20] = qHTS assay to identify small molecule antagonists of the constitutive androstane receptor (CAR) signaling pathway - cell viability counter screen (AID 1224837); note: nearly all actives have a fitted effect of over 45% in size
In short: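 HepG2 cells stably carrying hCAR and CYP2B6-2.2kb reporter, stimulated with 50 nM CITCO and compounds at 15 concentrations for 23 h at 37 C. Viability measured by CellTiter-Fluor fluorescence.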

Measured: Potency

COc1cc([N+](=O)[O-])ccc1N
active: [14] 24.3 µM
inactive: [1] | [2] | [3] | [4] | [5] | [6] | [7] | [8] | [9] | [10] | [11] | [12] | [13] | [15] | [16]

CCCCCCCCCCCCC1CO1 (configuration not stated)
inactive: [17] | [18] | [1] | [2] | [3] | [4] | [5] | [6] | [7] | [8] | [9] | [10] | [11] | [12] | [13] | [15] | [19] | [16]

CCN(CCC#N)c1ccccc1
inactive: [17] | [18] | [1] | [2] | [3] | [4] | [5] | [6] | [7] | [8] | [9] | [10] | [12] | [13] | [14] | [15] | [19] | [20] | [16]

CC(=O)OC(C(=O)c1ccccc1)c1ccccc1 (configuration not stated)
inactive: [17] | [1] | [2] | [3] | [4] | [5] | [6] | [7] | [8] | [10] | [11] | [12] | [13] | [14] | [15] | [19] | [20] | [16]

CCOC(=O)CCc1ccccc1
inactive: [17] | [18] | [1] | [2] | [3] | [4] | [5] | [6] | [7] | [8] | [9] | [10] | [13] | [14] | [15] | [19] | [20]

COC(=O)CCC(=O)O
inactive: [17] | [18] | [1] | [2] | [3] | [4] | [5] | [6] | [7] | [8] | [9] | [10] | [12] | [13] | [14] | [15] | [20]

Cc1nc2n(c(=O)c1CCN1CCC(C(=O)c3ccc(F)cc3)CC1)CCS2
inactive: [17] | [18] | [1] | [2] | [3] | [4] | [5] | [6] | [7] | [8] | [9] | [10] | [11] | [13] | [14] | [15] | [19]
